The campaign covered roughly 16,000 compounds. About 5,100 (32%) were called active. Another 25% or so got no clear call; they are omitted. This is one part of the list. Values without a mark were called inactive. Calls follow the shape of the dose curve; as a rule, active = well fitted curve in the direction sought with a large enough effect; inconclusive = small, poorly fitted or top-dose-only effect, or effect the other way; inactive = no such curve, though single readings can be large or run the other way.
These compounds were tested against Cytochrome P450 3A4 (Homo sapiens) (UniProt P08684) (assay: Cytochrome panel assay with activity outcomes). Conditions: recombinant CYP, pro-luciferin dealkylation, luminescence, p450-cyp3a4; series mostly up to 57.1 µM.
Chain of Cytochrome P450 3A4 (Homo sapiens) (P08684 whole entry, looked up): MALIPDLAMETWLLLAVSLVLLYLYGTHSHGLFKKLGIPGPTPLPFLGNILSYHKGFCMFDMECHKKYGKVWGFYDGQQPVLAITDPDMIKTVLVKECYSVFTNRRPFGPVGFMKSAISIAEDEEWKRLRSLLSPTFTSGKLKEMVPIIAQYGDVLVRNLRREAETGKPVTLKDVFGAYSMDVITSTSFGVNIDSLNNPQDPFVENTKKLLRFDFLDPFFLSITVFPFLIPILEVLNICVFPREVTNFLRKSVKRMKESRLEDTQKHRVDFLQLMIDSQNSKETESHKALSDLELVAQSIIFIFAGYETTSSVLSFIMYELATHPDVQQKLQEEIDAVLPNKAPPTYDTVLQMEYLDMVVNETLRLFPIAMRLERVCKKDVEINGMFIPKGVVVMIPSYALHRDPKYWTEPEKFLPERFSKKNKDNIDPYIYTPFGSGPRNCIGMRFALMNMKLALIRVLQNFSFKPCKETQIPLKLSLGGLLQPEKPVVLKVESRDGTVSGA
`COc1ccc(/C(C)=N/NC(=O)c2ccc(CSc3cccc4cccnc34)cc2)cc1OC` was tested, and the AC50 was 3.16 µM (active).
In the case of `CS(=O)(=O)N(Cc1cc2ccccc2[nH]c1=O)C1CCCCC1`, the AC50 is reported as 2.24 µM (active).
`O=c1c2ccccc2c(-c2ccccc2)nn1-c1ccc(Cl)c(Cl)c1` was tested, and the AC50 was “inactive”.
In the case of `O=C(NCc1cccs1)C1CCN(S(=O)(=O)c2cccc3nsnc23)CC1`, the AC50 is reported as 12.6 µM (active).
In the case of `Cn1c(=O)c2[nH]c(-c3ccccc3)nc2n(C)c1=O`, the AC50 is reported as “inactive”.
In the case of `O=C1NC(=O)C(c2ccccc2[N+](=O)[O-])=C1Nc1ccc(O)c(Cl)c1`, the AC50 is reported as 20 µM (active).
`O=C(O)NCC1CCCCC1` (tested in a mixture with another compound) gave an activity, negative = inhibition of -26.5% [at 11.4 µM].
With `CC(=O)NC(NC(C)=O)c1ccc(Br)cc1` the AC50 was “inactive”.
For `Cc1[nH]c2c(C)cccc2c1CCNC(=O)c1ccc2c(c1[N+](=O)[O-])C(=O)c1ccccc1C2=O`, the AC50 was 3.16 µM (active).
With `Cc1nc2cnc(N(C)C)nc2n(-c2ccccc2)c1=O` the AC50 was “inactive”.
For `O=c1c(C=Nc2ccc(Oc3ccccc3)cc2)c[nH]n1-c1cccc(Cl)n1`, the AC50 was “inactive”.
`O=C1CCCC=C1[C@H](O)c1ccc([N+](=O)[O-])cc1` showed an activity, negative = inhibition of -12.2% [at 11.4 µM].
For `CC(C)c1ccc(C2C(C#N)=C(N)N3C(=C2C#N)Sc2ccccc23)cc1` (stereo unspecified), the AC50 was “inactive”.
With `COc1cccc(-c2nccc(NCc3cnc(C)cn3)n2)c1` the AC50 was 6.31 µM (active).
In the case of `COc1ccc(Oc2ncc3nc(C)c(=O)n(C)c3n2)cc1`, the AC50 is reported as 25.1 µM (active).
For `Cc1cc2ccccc2c[n+]1CC(O)C[n+]1cc2ccccc2cc1C`, the activity, negative = inhibition was -6.74% [at 11.4 µM].
`O=C(O)c1cc(C(=O)O)nc(C(=O)O)c1` was tested, and the activity, negative = inhibition was -8.29% [at 11.4 µM].
For `CC(=O)CSc1nnc(Cc2ccc([N+](=O)[O-])cc2)o1`, the activity, negative = inhibition was 7.56% [at 2.29 µM].
With `C/C(=N\[N+](C)(C)C)c1ccc(C)c(C)c1` the activity, negative = inhibition was -5.81% [at 11.4 µM].
Work on `O=C(N/N=C\c1cccc(O)c1)c1ccncc1` yielded an activity, negative = inhibition of -5.33% [at 11.4 µM].
`O=S(=O)(O)c1cc(O)c2c(N=Cc3ccccc3O)cc(S(=O)(=O)O)cc2c1` showed an activity, negative = inhibition of 0.658% [at 11.4 µM].
With `Cc1cccc(C(=O)NC(=S)N2CCN(C)CC2)c1` the AC50 was “inactive”.
In the case of `COc1cccc([C@H]2Oc3ccc(OC)cc3/C(=N\O[C@@H]3O[C@H](COC(C)=O)[C@H](OC(C)=O)[C@H](OC(C)=O)[C@H]3OC(C)=O)[C@@H]2O)c1`, the AC50 is reported as 3.16 µM (active).
`Cn1c(-c2ccc(F)cc2)cnc1NCc1cccc(F)c1` was tested, and the AC50 was 8.91 µM (active).
In the case of `O=C(Cn1nnc2ccccc21)N/N=C\C=C\c1ccccc1`, the AC50 is reported as “inactive”.
For `O=C(N/N=C/c1c(Nc2cccc(C(F)(F)F)c2)nc2ccccn2c1=O)c1ccccc1`, the AC50 was “inactive”.
With `CNc1ncnc2ccc(-c3cccc(NS(C)(=O)=O)c3)cc12` the AC50 was 12.6 µM (active).
For `COC(Cc1nnc(SC)n1-c1ccccc1)OC`, the AC50 was “inactive”.
Compound `COc1nc(N)nc2c1ncn2[C@@H]1C[C@H](O)[C@@H](CO)O1` has an activity, negative = inhibition of -13.7% [at 11.4 µM].
`CCC/C=C(\CCC)C(NS(=O)(=O)c1cccc2cccnc12)c1ccc(-c2ccccc2)cc1` (stereo unspecified) was tested, and the AC50 was 3.16 µM (active).
`CC(=O)Nc1sc2c(c1CN1CCN(C)CC1)CCCC2` was tested, and the AC50 was “inactive”.
`N[C@@H](Cn1ccc(=O)n(Cc2ccccc2C(=O)O)c1=O)C(=O)O` was tested, and the AC50 was “inactive”.
For `CC(C)c1ccc(CNc2cc(N3CCCC3)ccc2[N+](=O)[O-])cc1`, the activity, negative = inhibition was -8.24% [at 2.29 µM].
For `CSc1ccccc1NC(=O)CSCc1ccc(C)cc1`, the activity, negative = inhibition was -20% [at 11.4 µM].
In the case of `CCN(C(=O)c1cnc(N2CCN(c3ncccn3)CC2)c2ccccc12)c1cccc(Cl)c1`, the AC50 is reported as 6.31 µM (active).
In the case of `N[C@@](CCc1ccccc1)(C(=O)O)c1ccccc1`, the activity, negative = inhibition is reported as -0.157% [at 11.4 µM].
With `COc1ccc(C(C(=O)NC2CCCCC2)N(C(=O)CCCC(=O)Nc2ccccn2)c2ccc3c(c2)OCCO3)cc1` (stereo unspecified) the AC50 was 1.26 µM (active).
`Cc1nc(NC(=O)c2ccccc2)sc1-c1csc(Nc2ccc(Cl)cc2Cl)n1` was tested, and the AC50 was 11.2 µM (active).
In the case of `c1ccc(C(c2ccccc2)N2CCCC3(CCNCC3)C2)cc1`, the AC50 is reported as 1.26 µM (active).
In the case of `O=C1NC(=S)N/C1=C/c1cccc([N+](=O)[O-])c1O`, the AC50 is reported as “inactive”.
For `COc1ccccc1C/C(N)=N/OC(=O)c1ccc(C)c([N+](=O)[O-])c1`, the AC50 was 10 µM (active).
With `N#Cc1cccc(-c2cncnc2NCc2cccs2)c1` the AC50 was 1.26 µM (active).
For `Cc1nc2ccccc2n1CC(=O)N/N=C\c1ccccn1`, the AC50 was “inactive”.
In the case of `COc1ccc(/C=C(\C#N)C(N)=O)c(OC)c1`, the AC50 is reported as 2.51 µM (active).
In the case of `CCOc1c(OC(C)=O)ccc(/C=C/c2ccc3cccc(OC(C)=O)c3n2)c1[N+](=O)[O-]`, the AC50 is reported as 10 µM (active).
Compound `Cc1nn(-c2ccccc2)c2c1C(=O)N(Cc1ccccc1)C(=O)C(C)(C)C2` has an activity, negative = inhibition of 1.57% [at 2.29 µM].

Reference: PubChem BioAssay AID1851 (National Center for Advancing Translational Sciences (NCATS), 2009)
% is scaled to controls: 0 for no effect and ±100 for the full control effect.
